# Screening data: PubChem, The Scripps Research Institute Molecular Screening Center
# Rows were chosen to be rich in hits. Some 2.9% of all compounds tested hit in one or more screens of this group.
# pPAFAH inh: inhibitors of human plasma PAF acetylhydrolase (pPAFAH) | recombinant pPAFAH, FP-rhodamine probe fluorescence polarization | AID 463082 | actives 1.5% (n = 330,000) | inhibition, % at 3.39 µM;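 active = inhibition above the mean inhibition across the screen plus 3 SD, cut at about 25% in these data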;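 note: inhibitors block binding of the rhodamine activity-based probe so polarization drops; 0% = enzyme with DMSO and 100% = wells lacking pPAFAH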
# PAFAH1B3 FP inh: inhibitors of human PAFAH1B3; recombinant PAFAH1B3, FP-rhodamine probe, fluorescence polarization; inhibition, % at 3.39 µM; actives 0.28% (n = 340,000);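 active = inhibition above the screen-wide average of all tested compounds plus 3 SD, cut at about 25% in these data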;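 note: 0% = enzyme with DMSO only and 100% = wells lacking PAFAH1B3 protein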
# Target sequence (Q15102 whole entry, looked up): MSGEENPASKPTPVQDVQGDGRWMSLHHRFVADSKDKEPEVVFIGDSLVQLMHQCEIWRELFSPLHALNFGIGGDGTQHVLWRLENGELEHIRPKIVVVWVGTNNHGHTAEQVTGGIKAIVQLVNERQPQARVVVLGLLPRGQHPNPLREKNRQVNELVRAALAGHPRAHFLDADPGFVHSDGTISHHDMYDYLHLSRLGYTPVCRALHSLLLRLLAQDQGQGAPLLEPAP
# PAFAH2 inh: PAFAH2 (human) inhibition; Q99487; recombinant PAFAH2, FP-rhodamine activity probe, fluorescence polarization; inhibition, % at 3.39 µM; actives 0.99% (n = 340,000);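 active = inhibition above the mean over all tested compounds plus 3 SD, cut at about 30% in these data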;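 note: inhibitors block probe labeling of enzyme so polarization drops; 0% = enzyme with DMSO and 100% = wells lacking PAFAH2 protein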
# PAFAH1B2 inh: inhibitors of human PAFAH1B2. P68402. recombinant PAFAH1B2, FP-rhodamine activity probe, fluorescence polarization. inhibition, % at 3.39 µM. actives 1.2% (n = 340,000);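 active = inhibition above the mean of all tested compounds plus 3 SD, cut at about 24% in these data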;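 note: 0% = enzyme with DMSO and 100% = wells lacking PAFAH1B2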
# Target sequence (P68402 whole entry, looked up): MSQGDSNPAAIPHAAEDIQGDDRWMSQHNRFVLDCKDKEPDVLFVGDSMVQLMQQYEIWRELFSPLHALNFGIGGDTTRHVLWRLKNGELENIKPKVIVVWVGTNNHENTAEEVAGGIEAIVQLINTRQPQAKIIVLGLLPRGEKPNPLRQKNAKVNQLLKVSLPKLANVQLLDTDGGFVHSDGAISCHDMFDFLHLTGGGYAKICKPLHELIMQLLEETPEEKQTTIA
# PME-1 inh: blocks human protein phosphatase methylesterase 1. Q9Y570. recombinant PME-1, FP-Rh probe fluorescence polarization. inhibition, % at 5.9 µM. actives 0.53% (n = 320,000);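 active = inhibition above the campaign mean of all compounds plus 3 SD, cut at about 26% in these data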;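 note: competitive labeling of PME-1 active site by serine hydrolase directed probe; 0% = PME-1 with DMSO and 100% = wells lacking PME-1 enzyme; inhibitors block probe labeling so polarization falls and inhibition rises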
# Fam108B inh: blocks mouse Fam108B hydrolase in RBBP9 counter-screen; recombinant Fam108B, FP-Rh probe fluorescence polarization; actives 0.33% (n = 300,000); inhibition, % at 9.51 µM;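 active = inhibition above the screen mean inhibition plus 3 SD, computed separately per campaign, cut at about 18% in these data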;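 note: inhibitors lower polarization as less probe binds the enzyme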
# PAFAH1B3 confirm: PAFAH1B3 (human) inhibition, confirmed | shares compounds with PAFAH1B3 FP inh | recombinant PAFAH1B3, FP-Rh activity-based probe, fluorescence polarization | inhibition, % at 3.39 µM | actives 30% (n = 390) | AID 493032;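 active = average inhibition over triplicate runs above the hit cutoff set in the earlier primary screen, cut at about 25% in these data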;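 note: 0% = enzyme with DMSO and 100% = wells lacking PAFAH1B3 protein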
# Active calls of the source: *; . = no result given.
SMILES,pPAFAH inh,PAFAH1B3 FP inh,PAFAH2 inh,PAFAH1B2 inh,PME-1 inh,Fam108B inh,PAFAH1B3 confirm
O=C(CCCc1ccccc1)N=C1SC2CS(=O)(=O)CC2N1c1ccccc1 (stereo not given),3,-2,3,9,2,5,.
NC(=O)C1CCN(C(=O)c2cc3ccccc3cc2O)CC1,6,-1,8,0,2,6,.
CCN(CC)c1ccc(NC2=C(Cl)C(=O)c3ccccc3C2=O)cc1,10,26*,28,6,7,14,36*
CCCCC(=O)c1ccc(O)cc1,19,6,-1,3,-1,4,.
CCOc1ccc(C(=O)NCc2ccco2)cc1OCC,1,2,-3,6,4,3,.
O=C1c2ccccc2S(=O)(=O)N1CCCN1C(=O)c2ccccc2S1(=O)=O,.,30*,-2,4,.,.,8
O=C(Nc1ccc(F)c(Cl)c1)Nc1csc2ccccc12,-2,30*,4,18,-12,-12,21
CC(=O)c1cccc(Nc2nc(-c3sc(N)nc3C)cs2)c1,20,13,15,9,5,10,.
O=C(CSc1nccc(=O)[nH]1)N1CCc2ccccc2C1,7,28*,2,4,-5,2,5
Cc1c(NC(=O)COC(=O)C23CC4CC(CC(O)(C4)C2)C3)c(=O)n(-c2ccccc2)n1C,2,0,7,0,2,1,.
CCCC(=O)NC1=C(Cl)C(=O)c2ccccc2C1=O,.,38*,20,6,.,.,14
O=C(COC(=O)Cc1cccs1)NCC(=O)Nc1ccc(F)cc1,5,42*,1,7,-3,.,8
COn1c(-c2ccccc2)nc2c1CCc1c-2no[n+]1[O-],5,26*,2,4,2,10,27*
C[C@@H]1O[C@@H](Oc2c(-c3cc(O)c(O)c(O)c3)oc3cc(O)cc(O)c3c2=O)[C@H](O)[C@H](O)[C@H]1O,-1,44*,-40,5,-32,-7,22
COc1ccccc1OCCC(=O)OCC(=O)Nc1ccc2c(c1)OCO2,24,1,7,5,.,.,.
O=C1NC(=O)c2cc(Br)cc3cccc1c23,3,46*,-1,6,5,-3,53*
O=S(=O)(O)c1cc(O)ccc1O,3,6,-4,1,0,5,.
N#CC1=C2N=C(N)c3ccccc3N2C2=C(C(=O)CCC2)C1c1ccc(F)cc1 (stereo not given),3,8,13,-1,22,4,.
COc1ccccc1NC(=O)CNC(=O)Cn1cnc2sc(C)c(C)c2c1=O,1,-3,4,5,0,-1,.
Nc1c(O)cccc1C(=O)O,12,30*,3,4,0,1,10
O=C(CCCN1C(=O)c2ccccc2C1=O)Nc1ccccc1C(=O)N1CCOCC1,4,0,-1,3,-5,7,.
COc1cc(/C=C/C(=O)OCC(=O)N2CCCCCC2)ccc1OCC#N,-1,0,17,-1,1,-4,.
COc1ccccc1N1CCN(C(=O)C2CCN(S(=O)(=O)c3ccc4c(c3)CC(C)N4C(=O)C3CC3)CC2)CC1 (stereo not given),9,5,4,5,2,4,.
O=C(CCc1ccccc1)N=C1SC2CS(=O)(=O)CC2N1c1cccc(F)c1 (stereo not given),-3,16,4,8,-5,7,.
COc1ccc(S(=O)(=O)Nc2cc(SCC(=O)O)c(O)c3ccccc23)cc1,22,44*,13,19,23,18,12
SMILES,pPAFAH inh,PAFAH1B3 FP inh,PAFAH2 inh,PAFAH1B2 inh,PME-1 inh,Fam108B inh,PAFAH1B3 confirm
O=C1c2cccc3c([N+](=O)[O-])ccc(c23)C(=O)N1Cc1cccnc1,.,47*,6,20,.,.,48*
Cc1nn2c3c(cnc2c1-c1ccccc1)C(=O)CCC3,-5,8,-4,3,-2,0,.
C=CCN(c1ccc(OC)cc1)S(=O)(=O)c1ccc(Cl)c(C(=O)OCC(=O)NC2CC2)c1,0,3,20,12,-2,-3,.
O=C(CSc1nc2ccsc2c(=O)n1CC1CCC(C(=O)O)CC1)c1ccc(Cl)cc1 (stereo not given),3,27*,6,16,-1,-1,4
CCOc1ccc(CN2CCNC(=O)C2CC(=O)NCCCOc2cccnc2)cc1 (stereo not given),2,-6,-5,3,1,-2,.
Cc1cccc(N2C(=O)N(c3ccccc3C)C3CS(=O)(=O)CC32)c1 (stereo not given),1,0,2,6,3,-2,.
Cc1ccc(C)n1-c1cc([N+](=O)[O-])ccc1-n1ccnc1,1,.,.,.,-4,-4,.
O=C(O)CCCCCCCCCCCNC(=O)NC12CC3CC(CC(C3)C1)C2,0,26*,0,4,-2,.,6
Oc1ccc(CCNc2c3ccccc3nc3ccccc23)cc1O,18,40*,14,15,-25,18,33*
Cc1ccc(/C=C2/C(=O)c3ccc(C(=O)O)cc3C2=O)o1,.,26*,16,14,.,.,17
O=C1C(c2ccccc2)=[N+]([O-])c2ccccc21,5,28*,18,5,6,7,13
COc1ccc2[nH]c3c4c(ccc3c2c1)C(=O)C=CC4=O,.,37*,16,17,.,.,17
COc1ccc(NS(=O)(=O)c2cccs2)c(OC)c1,6,1,0,-1,-3,2,.
[O-][n+]1onc2c1CCc1nnc(-c3ccccc3)cc1-2,2,78*,1,4,6,0,84*
CC(=O)N(/N=C1\Sc2ccccc2C1=O)c1ccccc1,.,44*,11,13,.,.,62*
O=S(=O)(c1cc(Cl)cc(Cl)c1)N1CCCC1c1nc2ccccc2s1 (stereo not given),2,3,5,-3,0,-1,.
COc1cc(C)nc(Oc2ccc(OCCOc3ccccc3)nn2)n1,3,3,11,5,1,1,.
COc1ccc(C(CNC(=O)c2ccc(C)c(S(=O)(=O)N3CCOCC3)c2)N2CCCC2)cc1 (stereo not given),.,3,0,1,.,.,.
CCN(CC(=O)Nc1ccccc1C(F)(F)F)C(=O)c1ccc(N2C(=O)CCC2=O)cc1,3,0,-9,2,4,-1,.
CCOC(=O)N1CCC(NC(=O)c2ccc(CS(=O)c3cccc(C)c3)o2)CC1 (stereo not given),2,9,-4,4,5,1,.
CC1OC(CC(=O)O)CC2=C1C(=O)c1c(O)cccc1C2=O (stereo not given),.,53*,14,13,.,.,22
Cc1ccc(S(=O)(=O)N2CCN(S(=O)(=O)N3CCOCC3)CC2)cc1C,-5,1,-4,-2,4,3,.
O=C(C1=C(c2ccccc2)C(=O)c2ccccc2C1=O)c1ccccc1,.,58*,8,11,.,.,26*
Cc1nnc(N2C(=O)c3cccc4c([N+](=O)[O-])ccc(c34)C2=O)s1,1,29*,-5,3,11,2,23
